The values below come from PubChem BioAssay.

SMILES strings stand for the structures. Unmarked numbers belong to inactive results. Active and inactive are the calls of the source.

Chain of Luciferin 4-monooxygenase (Photinus pyralis) (P08659 whole entry, looked up): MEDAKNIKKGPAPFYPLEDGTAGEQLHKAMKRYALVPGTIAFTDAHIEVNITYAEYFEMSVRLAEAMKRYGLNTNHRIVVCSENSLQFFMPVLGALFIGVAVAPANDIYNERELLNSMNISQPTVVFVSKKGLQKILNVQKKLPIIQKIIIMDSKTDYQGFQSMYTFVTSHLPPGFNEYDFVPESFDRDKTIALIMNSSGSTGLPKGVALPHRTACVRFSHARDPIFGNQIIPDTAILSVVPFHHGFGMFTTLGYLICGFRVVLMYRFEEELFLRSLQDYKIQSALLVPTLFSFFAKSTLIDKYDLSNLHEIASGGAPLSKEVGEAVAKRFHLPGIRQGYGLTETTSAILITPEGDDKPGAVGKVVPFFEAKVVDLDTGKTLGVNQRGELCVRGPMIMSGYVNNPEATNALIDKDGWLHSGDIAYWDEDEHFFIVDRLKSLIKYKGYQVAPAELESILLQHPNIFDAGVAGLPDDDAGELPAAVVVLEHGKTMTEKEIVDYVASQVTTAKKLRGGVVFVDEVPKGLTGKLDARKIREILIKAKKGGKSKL

The assay has as its target Luciferin 4-monooxygenase (Photinus pyralis) (UniProt P08659). The assay is described as follows: inhibition of purified Photinus pyralis luciferase – biochemical, luminescence, purified enzyme, 2006 set, primary screen (AID 1141).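 Also: cell-free assay with purified firefly luciferase at 100 ng per well in PBS; test concentration not given here.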 The settings on record: purified firefly luciferase, SteadyGlo luminescence, 30 min; higher = more signal, called active from +8 up or from −8 down.
Take `C=C(CCCC)C(=O)CC[C@@H](OC(=O)c1cccnc1)c1ccc(CO)o1`: the z-score is -2.32.
The same measure for `COc1ccc(C(=O)O[C@H]2CC[C@]3(C)C4=C(CCC3C2(C)C)[C@]2(C)CC[C@H]([C@H](C)CCCC(C)C)[C@@]2(C)CC4)cc1` (some centres not stated): -0.384; for `[N-]=[N+]=NCc1ccccc1[C@@H]1OC(c2ccc(OCCCO)cc2)=N[C@]1(Cc1ccccc1N=[N+]=[N-])C(=O)N1CCOCC1`: -1.52; for `COc1ccc([Si](C)(C)[C@@H]2[C@@H](CC(=O)N3Cc4ccccc4C[C@H]3CO)O[C@]3(C(=O)N(C)c4c(Br)cc(C)cc43)[C@H]2C)cc1`: -0.178.
Regarding `C=CC[C@@]1(C(=O)NCc2ccccc2)N=C(c2ccc(OCCCO)cc2)O[C@@H]1c1ccccc1N=[N+]=[N-]`, the z-score was -8.72 (active).
With `CC(CO)N1C(=O)[C@@H]2C3C(=O)OCCC/C=C\[C@H]3OC23C=CCN(c2ccc4ccccc4c2)C(=O)[C@@H]13` (some centres not stated), the z-score was -0.846.
With `C=CCOC(=O)[C@@H]1[C@H]2C(=O)O[C@H](c3ccccc3)[C@H](c3ccccc3)N2[C@H](c2ccc(OCCOC(=O)[C@@H]3C[C@@H]4C(=O)N[C@@H](CCCC[N+](C)(C)C)C(=O)N4[C@@H]3c3cccc(OCCO)c3)cc2)[C@@]12C(=O)Nc1ccc(I)cc12`, the z-score was -1.82.
The same measure for `CCOC(=O)C[C@H]1[C@H](OC(=O)Cc2ccc3c(c2)OCO3)[C@@H](NC(=O)c2ccc3ccccc3c2)c2cc(OCCCO)ccc2N1C(=O)c1ccccc1`: -1.05.
In the case of `[N-]=[N+]=Nc1ccccc1C[C@]1(C(N)=O)N=C(c2ccc(OCCCO)cc2)O[C@H]1c1ccccc1`, the z-score is -1.53.
The same measure for `COC(=O)C=C(CC(O)c1cccc(Cl)c1)OC` (configuration not stated): 0.699; for `Cc1ccc(C(C)CC(O)C2C=CC3C(=O)N(c4ccccc4)C(=O)C3N2Nc2ccc([N+](=O)[O-])cc2)o1` (configuration not stated): 1.45.
As for `[N-]=[N+]=Nc1ccccc1C[C@]1(C(=O)NCC(O)CO)N=C(c2ccc(OCCCO)cc2)O[C@H]1c1ccccc1N=[N+]=[N-]` (some centres not stated), the z-score is -3.26.
